# Measured values published in PubChem BioAssay.
# Activity calls are given as the source filed them.
# How the values were obtained:
# [1] = tested on: Plasmodium falciparum Sir2 (PF13_0152, Sir2A); assay: pfSir2 binders on small-molecule microarrays, primary screen, biochemical, small-molecule microarray, 635 nm fluorescence (AID 1098); details: small-molecule microarray binding, fluorescence 635 nm; higher = more signal;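 also: score merges spot fluorescence intensity with its signal-to-noise ratio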
# [2] = small-molecule microarray binders of probe aDKK1, primary screen, biochemical, biotinylated probe, 635/667 nm fluorescence (AID 1099); details: higher = more signal;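 also: score merges 667nm spot fluorescence with signal to noise across triplicate slides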
# [3] = small-molecule microarray binders of probe aCHRDL2, primary screen, biochemical, biotinylated probe, 635/667 nm fluorescence (AID 1100); details: higher = more signal
# [4] = splicing luciferase reporter signal modulators, primary screen, spliceosome inhibition project, cell-based, HEK293, splice +/- reporter (AID 1101); details: luminescence, 24 h, higher = more signal, called active from +8 up or from −8 down;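 also: HEK293 cells carrying a splicing-competent luciferase reporter gene; test concentration not given here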
# [5] = biological target: Fibroblast growth factor 10 (Homo sapiens) (UniProt O15520); assay: FGF10 binders on small-molecule microarrays, primary screen, biochemical, small-molecule microarray, 635 nm fluorescence (AID 1102); details: FGF10 binding, fluorescence 635 nm, higher = more signal
# Sequence of Fibroblast growth factor 10 (Homo sapiens) (O15520 whole entry, looked up): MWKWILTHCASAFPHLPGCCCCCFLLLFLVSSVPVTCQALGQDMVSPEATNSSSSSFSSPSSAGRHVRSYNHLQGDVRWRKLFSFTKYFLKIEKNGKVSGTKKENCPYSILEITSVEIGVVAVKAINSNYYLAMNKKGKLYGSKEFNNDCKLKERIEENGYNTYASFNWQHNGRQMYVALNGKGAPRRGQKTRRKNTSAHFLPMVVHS
# [6] = tested on: glycogen synthase kinase-3 (GSK3A per assay name; protocol says GSK3B); assay: GSK3 binders on small-molecule microarrays, primary screen, biochemical, small-molecule microarray, 635 nm fluorescence, GSK3A (AID 1103); details: small-molecule microarray binding, fluorescence 635 nm; higher = more signal; also: the record names both GSK3A and GSK3B
# [7] = biological target: Epidermal growth factor receptor (Homo sapiens) (UniProt P00533); assay: EGFR binders on small-molecule microarrays, primary screen, biochemical, small-molecule microarray, 635 nm fluorescence (AID 1104); details: EGFR binding, higher = more signal;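 also: score merges 667 nm emission intensity with spot signal to noise over triplicate slides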
# Sequence of Epidermal growth factor receptor (Homo sapiens) (P00533 whole entry, looked up): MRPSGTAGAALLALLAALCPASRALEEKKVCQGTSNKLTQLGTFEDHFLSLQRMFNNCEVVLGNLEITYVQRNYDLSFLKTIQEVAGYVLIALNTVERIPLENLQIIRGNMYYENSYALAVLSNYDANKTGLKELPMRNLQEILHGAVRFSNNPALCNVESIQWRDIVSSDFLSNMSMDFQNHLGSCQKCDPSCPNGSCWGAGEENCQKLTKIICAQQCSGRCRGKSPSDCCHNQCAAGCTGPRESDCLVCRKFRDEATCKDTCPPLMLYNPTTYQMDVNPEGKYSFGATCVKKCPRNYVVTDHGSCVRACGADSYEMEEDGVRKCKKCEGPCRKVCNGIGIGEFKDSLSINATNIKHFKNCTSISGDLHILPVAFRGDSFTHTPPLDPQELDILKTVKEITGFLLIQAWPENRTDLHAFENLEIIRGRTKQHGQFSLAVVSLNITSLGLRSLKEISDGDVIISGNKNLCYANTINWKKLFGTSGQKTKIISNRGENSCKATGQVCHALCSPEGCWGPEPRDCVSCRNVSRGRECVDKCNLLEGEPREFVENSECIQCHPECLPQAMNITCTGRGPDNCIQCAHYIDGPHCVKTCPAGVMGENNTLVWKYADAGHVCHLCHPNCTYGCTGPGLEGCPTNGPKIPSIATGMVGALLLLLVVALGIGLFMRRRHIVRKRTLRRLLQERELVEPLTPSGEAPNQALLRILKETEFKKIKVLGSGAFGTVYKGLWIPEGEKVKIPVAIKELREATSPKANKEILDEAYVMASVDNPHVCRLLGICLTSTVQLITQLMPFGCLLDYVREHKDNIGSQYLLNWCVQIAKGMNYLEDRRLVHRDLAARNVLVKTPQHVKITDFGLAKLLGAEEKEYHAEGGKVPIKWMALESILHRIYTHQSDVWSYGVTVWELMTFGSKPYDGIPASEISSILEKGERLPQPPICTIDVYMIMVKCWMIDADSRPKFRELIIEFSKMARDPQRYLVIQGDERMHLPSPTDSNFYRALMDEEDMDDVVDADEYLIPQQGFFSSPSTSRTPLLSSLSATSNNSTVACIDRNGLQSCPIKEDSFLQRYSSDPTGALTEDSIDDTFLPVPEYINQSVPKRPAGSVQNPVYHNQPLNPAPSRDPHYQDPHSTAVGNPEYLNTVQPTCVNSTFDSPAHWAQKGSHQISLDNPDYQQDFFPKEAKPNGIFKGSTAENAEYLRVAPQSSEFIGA
# [8] = biological target: Follistatin-related protein 3 (Homo sapiens) (UniProt O95633); assay: FSTL3 binders on small-molecule microarrays, primary screen, biochemical, small-molecule microarray, 635 nm fluorescence (AID 1105); details: FSTL3 binding, higher = more signal;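 also: score merges emission near 667 nm and signal to noise per printed spot across three slides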
# Sequence of Follistatin-related protein 3 (Homo sapiens) (O95633 whole entry, looked up): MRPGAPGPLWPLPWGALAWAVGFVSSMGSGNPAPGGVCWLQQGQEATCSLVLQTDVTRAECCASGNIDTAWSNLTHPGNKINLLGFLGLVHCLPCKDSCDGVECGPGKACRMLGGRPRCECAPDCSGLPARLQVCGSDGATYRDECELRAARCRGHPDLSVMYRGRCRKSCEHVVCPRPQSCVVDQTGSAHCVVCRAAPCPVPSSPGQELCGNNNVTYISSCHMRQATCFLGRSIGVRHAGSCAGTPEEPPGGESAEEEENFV
# [9] = biological target: Dickkopf-related protein 1 (Homo sapiens) (UniProt O94907); assay: DKK1 binders on small-molecule microarrays, primary screen, biochemical, small-molecule microarray, 635 nm fluorescence scan (AID 1106); details: DKK1 binding, higher = more signal;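 also: score merges emission near 667 nm with signal to noise over three replicate slides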
# Sequence of Dickkopf-related protein 1 (Homo sapiens) (O94907 whole entry, looked up): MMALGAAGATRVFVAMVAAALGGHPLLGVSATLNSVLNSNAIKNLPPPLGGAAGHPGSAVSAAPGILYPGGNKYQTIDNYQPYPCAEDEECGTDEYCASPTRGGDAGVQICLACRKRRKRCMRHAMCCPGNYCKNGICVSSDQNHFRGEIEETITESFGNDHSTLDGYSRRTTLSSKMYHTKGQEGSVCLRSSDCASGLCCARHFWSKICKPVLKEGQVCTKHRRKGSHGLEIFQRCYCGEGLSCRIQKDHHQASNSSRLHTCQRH
# [10] = tested on: Inhibin beta A chain (activin A); assay: INHBA (activin A) binders on microarrays, primary screen, biochemical, small-molecule microarray, 635 nm fluorescence scan (AID 1107); details: small-molecule microarray binding, higher = more signal;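 also: mouse activin A protein probed at 4.33 µg/mL on printed slides; score merges bound-protein fluorescence near 667 nm with spot signal-to-noise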
# [11] = tested on: Human papillomavirus type 1a protein E7 (residues 44-93); assay: HPV1a E7 fragment binders on microarrays, primary screen, biochemical, small-molecule microarray, residues 44-93, 635 nm fluorescence (AID 1108); details: small-molecule microarray binding, fluorescence 635 nm; higher = more signal;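 also: E7 fragment applied at 1 µg/mL in TBST for 1 h at 4 C; score combines spot fluorescence with its signal to noise ratio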
# [12] = modulators of HCV replicon luciferase signal, primary screen, HCV replication inhibitor project, Huh7 cells, luciferase reporter (AID 1109); details: 48 h, higher = more signal;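 also: huh7 hepatoma cells harbouring a luciferase neomycin HCV replicon reporter; luciferase luminescence as measure of HCV replicon replication; test concentration not given here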
# [13] = biological target: Left-right determination factor 2 (Homo sapiens) (UniProt O00292); assay: LEFTY2 binders on small-molecule microarrays, primary screen, biochemical, small-molecule microarray, 635 nm fluorescence scan (AID 1110); details: LEFTY2 binding, higher = more signal
# Sequence of Left-right determination factor 2 (Homo sapiens) (O00292 whole entry, looked up): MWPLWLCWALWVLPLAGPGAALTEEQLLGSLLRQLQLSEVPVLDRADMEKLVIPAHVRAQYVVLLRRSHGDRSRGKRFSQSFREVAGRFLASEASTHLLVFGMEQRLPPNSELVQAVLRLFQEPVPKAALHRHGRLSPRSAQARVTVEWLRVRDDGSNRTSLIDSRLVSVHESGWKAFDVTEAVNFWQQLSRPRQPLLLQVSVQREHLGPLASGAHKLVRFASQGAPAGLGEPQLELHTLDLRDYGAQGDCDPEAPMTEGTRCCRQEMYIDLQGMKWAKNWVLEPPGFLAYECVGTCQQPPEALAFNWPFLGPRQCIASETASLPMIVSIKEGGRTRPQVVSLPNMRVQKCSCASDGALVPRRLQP
# [14] = biological target: Calmodulin-1 (Homo sapiens) (UniProt P0DP23); assay: CALM1 binders on microarrays, EGTA buffer, profiling panel, biochemical, small-molecule microarray, Cy5-labelled CALM1 (AID 1111); details: Cy5-CALM1 binding fluorescence, higher = more signal;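 also: labelled calmodulin applied in Tris saline Tween buffer holding calcium plus EGTA and DTT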
# [15] = biological target: Calmodulin-1 (Homo sapiens) (UniProt P0DP23); assay: calcium-bound CALM1 binders on microarrays, profiling panel, artefact control for SMM control-protein annotation, biochemical, small-molecule microarray, Cy5-labelled CALM1, plus calcium (AID 1112); details: Cy5-CALM1 binding fluorescence, higher = more signal;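 also: score merges spot fluorescence with signal to noise from triplicate slides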
# [16] = small-molecule microarray binders of probe aWnt5a, primary screen, biochemical, biotinylated probe, 635/667 nm fluorescence (AID 1113); details: higher = more signal;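 also: score merges 667 nm fluorescence intensity with signal-to-noise per printed feature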
# [17] = small-molecule microarray binders of probe aShh, primary screen, biochemical, biotinylated probe, 635/667 nm fluorescence (AID 1114); details: higher = more signal;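 also: probe is biotin-labelled aShh protein from a stem cell growth factor screen; measures binding of labelled protein to compounds printed on the slide; score merges feature fluorescence at 667 nm with signal-to-noise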
# [18] = small-molecule microarray binders of probe aNog, primary screen, biochemical, biotinylated probe, 635/667 nm fluorescence (AID 1115); details: higher = more signal;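 also: probe is biotinylated aNog protein used at 0.15 µg/mL for 1 h at 4 C; z-score combines 667 nm fluorescence of each spot with its signal to noise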
# [19] = biological target: Torsin-1A-interacting protein 1 (Homo sapiens) (UniProt Q5JTV8); assay: LAP1 binders from COS7 cell lysate, primary screen, small-molecule microarray, 635/667 nm fluorescence (AID 1116); details: COS7-hLAP1 lysate binding, 635 nm fluorescence, higher = more signal
# Sequence of Torsin-1A-interacting protein 1 (Homo sapiens) (Q5JTV8 whole entry, looked up): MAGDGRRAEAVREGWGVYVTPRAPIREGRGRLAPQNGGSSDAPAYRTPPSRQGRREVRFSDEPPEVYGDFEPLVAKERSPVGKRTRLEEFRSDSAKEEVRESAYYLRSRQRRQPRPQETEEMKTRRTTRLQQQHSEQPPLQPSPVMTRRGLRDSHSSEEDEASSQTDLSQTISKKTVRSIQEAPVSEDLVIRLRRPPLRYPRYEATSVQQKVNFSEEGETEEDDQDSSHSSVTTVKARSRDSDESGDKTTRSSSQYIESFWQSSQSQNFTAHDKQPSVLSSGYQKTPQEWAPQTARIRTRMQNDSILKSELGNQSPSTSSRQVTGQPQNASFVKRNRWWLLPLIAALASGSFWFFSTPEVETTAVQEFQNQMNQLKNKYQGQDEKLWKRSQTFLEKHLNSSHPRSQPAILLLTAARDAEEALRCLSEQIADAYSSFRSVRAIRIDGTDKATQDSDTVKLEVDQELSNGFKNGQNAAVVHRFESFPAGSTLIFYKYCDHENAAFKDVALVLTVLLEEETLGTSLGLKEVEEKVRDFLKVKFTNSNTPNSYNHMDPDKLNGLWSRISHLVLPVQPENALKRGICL
# [20] = biological target: Alpha-bungarotoxin (Bungarus multicinctus) (UniProt P60615); assay: alpha-bungarotoxin binders on microarray, profiling panel, artefact control for SMM control protein annotation, biochemical, small-molecule microarray, Alexa647 label, 635/667 nm fluorescence (AID 1117); details: alpha-BTX-A647 binding fluorescence, higher = more signal
# Sequence of Alpha-bungarotoxin (Bungarus multicinctus) (P60615 whole entry, looked up): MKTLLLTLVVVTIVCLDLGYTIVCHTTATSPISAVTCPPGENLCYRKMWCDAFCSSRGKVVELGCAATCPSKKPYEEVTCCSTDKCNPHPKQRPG
SMILES,composite z-score [1],composite z-score [2],composite z-score [3],z-score [4],composite z-score [5],composite z-score [6],composite z-score [7],composite z-score [8],composite z-score [9],composite z-score [10],composite z-score [11],z-score [12],composite z-score [13],composite z-score [14],composite z-score [15],composite z-score [16],composite z-score [17],composite z-score [18],composite z-score [19],composite z-score [20]
C=C[C@H](CO)NS(=O)(=O)c1ccc(Br)cc1,0.54,0.867,-0.54,-0.0902 (inactive),0.335,0.526,0.393,0.695,0.751,0.84,1.05,0.109,0.375,0.158,-0.268,-0.096,-0.2,-0.266,0.306,0.275
O=C1c2ccccc2[C@](Cc2ccccc2I)(C(=O)NCC(F)(F)F)[C@H](c2ccc(CO)cc2)N1Cc1ccccc1Cl,1.4,-0.0951,0.502,-0.504 (inactive),0.588,0.539,0.0527,0.923,-0.19,0.41,1.41,-0.798,-0.141,1.03,0.512,-0.0472,0.0632,-0.239,0.208,0.918
CCCC[C@@H]1C[C@H]1[C@@H](NC(=O)C(C)(C)C)c1ccc(C(F)(F)F)cc1,-0.0923,0.767,1.44,-2.95 (inactive),-1.23,-0.266,-1.76,-1.63,-1.61,0.328,0.946,-1.71,-1.61,1.18,1.3,-0.203,0.102,1.52,0.473,-0.0729
COC(=O)[C@@]1(Cc2ccc(OC)cc2)[C@H]2c3cc(C(=O)N4CCCC4)n(Cc4ccc(C)c(F)c4F)c3C[C@H]2CN1C(=O)c1ccccc1,1.05,1.09,1.33,-0.282 (inactive),0.791,1.29,-0.139,1.18,-0.602,0.702,1.48,-2.34,-0.401,2.14,1.3,-0.0553,-0.155,1.65,0.113,1.55
COC(=O)C[C@H]1O[C@]2(C(=O)N(C)c3ccccc32)[C@@H](C)[C@@H]1[Si](C)(C)F,-0.0042,-0.113,-0.583,-1.8 (inactive),0.96,0.557,0.616,0.774,0.695,0.369,0.882,0.0456,0.392,0.0461,-0.389,-0.0472,0.23,-0.357,0.239,-0.0089
CO[C@H]1O[C@H](CO)[C@@H](OC(=O)Nc2ccc(C(F)(F)F)cc2)[C@H](OC(=O)Nc2ccc3c(c2)OCO3)[C@@H]1OC(=O)Nc1ccc2c(c1)OCO2,1.06,0.346,0.284,-1.29 (inactive),1.41,1.2,0.587,0.527,0.711,0.543,0.335,-2.44,0.819,0.784,-0.764,0.101,0.221,1.71,1.34,0.943
C=C(CCCC)/C(=C/C[C@@H](OC(=O)c1ccncc1)c1ccc(OCCO)cc1)c1cc(C(=O)OC)ccc1OC,0.0247,0.0101,-0.287,0.489 (inactive),0.876,0.605,-0.0331,0.937,0.135,0.218,1.41,-1.91,-0.0304,0.168,-0.959,-0.166,-0.138,-0.144,0.883,0.311
CCCC#C[Si](O[C@H](CC)c1cn(Cc2cccc(Cl)c2)nn1)(C(C)C)C(C)C,0.377,-0.23,-0.45,-1.01 (inactive),1.11,1.05,0.484,0.566,0.52,-0.121,1.3,-0.113,0.431,0.0375,0.169,-0.0944,-0.153,-0.307,0.545,-0.2
COCCOC(=O)N1C(=O)[C@@]2(c3cc(C#CCC(C(=O)OC)C(=O)OC)ccc31)[C@H](C(=O)Nc1nc3ccccc3s1)[C@H]1C(=O)O[C@H](c3ccccc3)[C@H](c3ccccc3)N1[C@@H]2c1ccccc1OCCO,1.52,0.467,0.76,0.952 (inactive),0.634,1.04,0.231,1.29,-0.154,0.046,0.142,-1.52,0.6,1.69,0.72,-0.0445,0.151,0.106,0.886,2.2
CC(=O)n1cc(C(O)C2C=CC3C(=O)N(c4ccccc4)C(=O)C3N2Nc2ccc([N+](=O)[O-])cc2)c2ccccc21 (stereo not given),0.894,0.929,1.38,0.138 (inactive),-0.0673,1.28,-0.142,0.38,-0.113,0.783,0.275,-0.0176,-0.712,1.73,0.571,-0.0459,-0.0243,0.576,1.87,1.7
O=C(OCc1ccccc1)C1=CCC2c3[nH]c4ccccc4c3C(=O)C1N2S(=O)(=O)c1ccccc1[N+](=O)[O-] (stereo not given),1.42,0.332,0.381,-0.00197 (inactive),1.33,1.32,0.727,1.42,0.109,0.618,1.42,-2.6,0.831,0.418,-0.369,0.0597,0.14,-0.549,0.432,0.584
CCCCN1CC=CC23O[C@@H]4C=CCCOC(=O)C4[C@H]2C(=O)N(CCCCCCO)[C@@H]3C1=O (stereo not given in full),1.45,-0.466,-0.112,0.705 (inactive),-1.22,-0.163,-0.677,-0.187,-1.21,-0.39,0.748,-0.485,-1.11,-0.235,-0.0631,-0.274,-0.117,-0.413,0.999,-0.324
CC1CC/C=C\[C@H]2OC34C=CCN(C(C)(C)C)C(=O)[C@H]3N(CCO)C(=O)[C@@H]4C2C(=O)O1 (stereo not given in full),-0.103,-0.404,0.51,0.851 (inactive),-0.98,-0.496,-1.33,-0.755,-0.739,-0.0663,-0.432,-0.106,-1.66,-1.34,-0.746,-0.224,-0.372,0.489,-1.25,-0.153
